LAP4 TOR yeast – modulators of TOR pathway LAP4-GFP in S. cerevisiae; S. cerevisiae LAP4-GFP multiplex, flow cytometry GFP, 3 h; median GFP as percent of DMSO wells; GFP response vs DMSO, % at 10 µM; actives 0.34% (n = 320,000); AID 2023;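 active = GFP response vs DMSO above a set limit, about the screen mean plus 3 SD, cut at about 150% in these data; inconclusive = under 70 cell events counted for the yeast strain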
Myeloid diff 2 – compounds promoting myeloid differentiation; AID 624256; actives 1% (n = 360,000); calls only at 10 µM; ER-HoxA9 myeloid progenitors, lysozyme-GFP differentiation, flow cytometry;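 active = normalized GFP-positive differentiation at or above the plate's own cutoff, the solvent-only control mean plus 3 SD; inconclusive = no clear call, values can overlap the other calls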;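 also: cells exposed to compound for four days before flow analysis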
CIT2 TOR yeast – yeast TOR pathway CIT2-GFP modulation; GFP response vs DMSO, % at 10 µM; actives 0.065% (n = 320,000); S. cerevisiae CIT2-GFP strain, flow cytometry, 3 h; 100 means same as DMSO wells; AID 2029;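 active = GFP response relative to DMSO above a set limit, near the screen mean plus 3 SD, cut at about 150% in these data; inconclusive = Fewer than 70 cells measured for a yeast strain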;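 also: ratio of well median GFP fluorescence to mean of DMSO wells on the plate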
RPL19A TOR yeast – modulators of TOR pathway RPL19A-GFP in S. cerevisiae. S. cerevisiae RPL19A-GFP strain, flow cytometry, 3 h; active compounds read low. percent response vs DMSO, % at 10 µM. actives 0.3% (n = 330,000). AID 2025;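 active = percent response vs DMSO below 50%; inconclusive = fewer than 70 events counted for the yeast strain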;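 also: median channel GFP fluorescence of the barcoded RPL19A-GFP strain; ratio of sample median GFP to plate DMSO average so 100% = DMSO; lower means less RPL19A-GFP as with rapamycin TOR inhibition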
MEP2 TOR yeast – alters MEP2-GFP fluorescence in TOR pathway yeast screen. actives 0.51% (n = 330,000). GFP response vs DMSO, % at 10 µM. S. cerevisiae MEP2-GFP strain, flow cytometry GFP, 3 h; 100% = DMSO control level;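 active = GFP response versus DMSO above a set limit, roughly screen mean plus 3 SD, cut at about 180% in these data; inconclusive = fewer than 70 cells counted for a yeast strain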;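 also: median GFP fluorescence of the barcode-gated MEP2-GFP cells per well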
AGP1-GFP MLPCN – alters AGP1-GFP fluorescence in TOR pathway yeast screen; S. cerevisiae AGP1-GFP multiplex flow cytometry, 3 h; GFP as percent of DMSO wells; actives 0.02% (n = 320,000); GFP response vs DMSO, % at 10 µM;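 active = GFP response relative to DMSO above a set limit, near screen average plus 3 SD, cut at about 150% in these data; inconclusive = fewer than 70 cells counted for the yeast strain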;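 also: median GFP channel fluorescence of the gated AGP1 strain per well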
* hit, by the source's call; i = inactive; ? = inconclusive; / = no result shown; + = active, no number; [ ] = dose if it differs, or a comment. An excerpt weighted towards active compounds, which were near 1.8% of everything screened.

SMILES | LAP4 TOR yeast | Myeloid diff 2 | CIT2 TOR yeast | RPL19A TOR yeast | MEP2 TOR yeast | AGP1-GFP MLPCN
O=C(Cc1cccc(NC(=O)C2CCN(C(=O)C3CCC3)CC2)c1)Nc1cccc(C(=O)N2CCOCC2)c1 | / | i | / | / | / | /
O=C(Nc1ccc(Cl)cc1)C1CC=CCC1C(=O)OCC(F)(F)C(F)F (configuration not stated) | 118 | i | ? | 37*[may fluoresce violet] | 266*[may fluoresce violet] | 25
COc1ccc(C(=O)/C=C/c2ccc(OC)c(CN3CCOCC3)c2)cc1 | 98 | ? | 101 | 100 | 102 | 104
S=C(Nc1ccccn1)Nc1ccccc1Cl | 115 | i | 85 | 91 | 92 | 87
COc1ccc(OC2C(=O)N(Cc3ccc(F)cc3)C2c2cc(OC)c(OC)c(OC)c2)cc1 (configuration not stated) | 101 | i | 108 | 101 | 108 | 111
COc1ccc(CNC(=O)c2c(O)c3cccc4c3n(c2=O)CCC4)cc1 | / | i | / | / | / | /
Cn1c(N)c(C(=O)COC(=O)CCc2ccccc2)c(=O)n(C)c1=O | 96 | + | 100 | 95 | 95 | 97
Brc1ccc(N=C/C=C/C=C/Nc2ccc(Br)cc2)cc1 | 413*[may fluoresce green] | i | 367*[may fluoresce green] | 152 | 430*[may fluoresce green] | 135
C/C(=N/NC(N)=S)c1cc2ccc(O)cc2oc1=O | 81 | + | ? | 20*[may fluoresce violet] | ? | ?
Cc1[nH]c2ccccc2c1C(=O)C(=O)N1c2ccccc2CC1C (configuration not stated) | 129 | i | 104 | 101 | 104 | 113
Cc1c(C(=O)N(Cc2ccc(N(C)C)cc2)C2CCS(=O)(=O)C2)oc2ccccc12 (configuration not stated) | 98 | i | 98 | 94 | 90 | 108
O=[N+]([O-])c1cc(/C=N/O)ccc1Oc1ccccc1Cl | 118 | i | 94 | 76 | 187* | 95
Cc1ccc(C)c(CSc2nnc(-c3cccs3)n2Cc2ccco2)c1 | 103 | + | 88 | 95 | 96 | 97
N/C(Cc1ccc(Cl)cc1)=N\OC(=O)c1ccc2ccccc2c1 | 98 | i | 102 | 107 | 108 | 103
COc1ccc(C2C(C(C)=O)=C(C)N=c3s/c(=C\c4cc(C)n(C)c4C)c(=O)n32)c(OC)c1 (configuration not stated) | 121 | + | 122 | 110 | 130 | 116
Cc1cc2cc3c(cc2nc1SCC(=O)N1CCOCC1)OCO3 | 99 | i | ? | 60 | 294*[may fluoresce violet] | 22
COc1cc(/C=C(\C#N)c2nc(-c3cc4ccccc4oc3=O)cs2)ccc1O | 93 | + | 111 | 106 | 106 | 104
CC(C)NC(=O)N(O)C1N(C(C)C)C(=O)N(Cc2ccc3c(c2)OCO3)C1(C)C (configuration not stated) | 96 | i | 100 | 100 | 99 | 100
Cc1cc(Cl)ccc1OCCCC(=O)N1CCOCC1 | 75 | i | ? | 36*[may fluoresce violet] | 222*[may fluoresce violet] | ?
O=C(Nc1ccc(N2CCCC2)cc1)c1ccc(Br)o1 | 107 | + | 107 | 103 | 109 | 105
COc1ccc(C2C(C(=O)c3ccco3)=C(O)C(=O)N2CCc2ccccc2)cc1OC (configuration not stated) | 100 | + | 96 | 97 | 103 | 101
O=S(=O)(Nc1c(O)ccc2ccccc12)c1ccccc1 | 94 | i | ? | 42*[may fluoresce violet] | 237*[may fluoresce violet] | ?
C#CCSc1nnc(-c2c[nH]c3ccccc23)n1C | 98 | + | 86 | 89 | 91 | 89
Cc1cc(C)c2c(n1)nn1c(NCCCN(C)C)cc(C)nc21 | 106 | i | ? | 35*[may fluoresce violet] | 259*[may fluoresce violet] | 46
CCC(C(=O)O)n1nnc(-c2ccc(OCc3ccccc3)c(OC)c2)n1 (configuration not stated) | 101 | / | 98 | 107 | 109 | 98
SMILES | LAP4 TOR yeast | Myeloid diff 2 | CIT2 TOR yeast | RPL19A TOR yeast | MEP2 TOR yeast | AGP1-GFP MLPCN
COC(=O)C(Cc1c[nH]c2ccccc12)NC(C)=O (configuration not stated) | 103 | i | 95 | 97 | 98 | 100
Cc1cc(C)n2nc(SCC(=O)N(C)C)nc2n1 | 82 | i | ? | 43*[may fluoresce violet] | 435*[may fluoresce violet] | ?
CCNc1cc2n(c(=O)n1)CCc1cc(OC)c(OC)cc1-2 | 106 | i | 105 | 105 | 104 | 109
CC1CCc2c(sc3nc(CSc4n[nH]c(N)n4)[nH]c(=O)c23)C1 (configuration not stated) | / | i | / | / | / | /
COc1ccc(CC(=O)Oc2ccccc2C)cc1 | 96 | i | 89 | 96 | 191* | 87
Cc1ccc(C(=O)N/C(=C\c2ccc(-c3ccccc3[N+](=O)[O-])o2)C(=O)NCCCN2CCOCC2)cc1 | 66 | i | ? | 13*[may fluoresce violet] | 148 | ?
CCOc1cc(/C=N/Nc2nc(C)cc(=O)[nH]2)ccc1O | 107 | i | 150 | 107 | 187* | 95
COc1ccc(C2=CC3=C(Br)C(=O)C(C)(OC(=O)c4ccco4)C(=O)C3=CO2)cc1 (configuration not stated) | 106 | + | ? | 46*[may fluoresce violet] | 104 | 11
CCOC(=O)c1ccc(S(=O)(=O)N2CCC(C(=O)OCC)CC2)cc1 | 97 | i | 87 | 93 | 95 | 91
O=C1CSC(c2ccccc2)N1c1ccc(F)cc1F (configuration not stated) | 101 | i | 113 | 111 | 111 | 113
COC1=CC(=Cc2c(N)n3nc(CC(=O)N4CCCCC4)sc3nc2=O)C=C(OC)C1=O | 84 | + | 110 | 102 | 113 | 97
Cc1cc2c(cc1C)NC(C)CC(=O)N2 (configuration not stated) | / | i | / | / | / | /
CC(OC(=O)c1cccc(S(=O)(=O)N2CCCCCC2)c1)C(=O)Nc1ccc(S(N)(=O)=O)cc1 (configuration not stated) | 113 | i | 102 | 99 | 106 | 110
CN(C)c1ccc(C=c2c3cc(O)ccc3n3c2cc(-c2ccccc2)[n+]3C)cc1 | / | + | / | / | / | /
CCn1c(SCC(=O)N2CCOCC2)nc2oc3c(Cl)cc(Cl)cc3c(=O)c2c1=O | 102 | / | ? | 62 | 186*[may fluoresce violet] | 19
CC1(c2ccc3c(c2)OCCO3)NC(=O)N(CC(=O)Nc2ccccc2SCC#N)C1=O (configuration not stated) | 87 | + | 107 | 101 | 97 | 102
COCCn1c(=N)c(C(=O)NCc2ccco2)cc2c(=O)n3cc(C)ccc3nc21 | 100 | i | 99 | 102 | 109 | 97
CC(C)(O)C#Cc1ccc(C(=O)Nc2ccc3c(c2)OCO3)s1 | 94 | i | 93 | 94 | 96 | 93
Cc1ccnn1CC(=O)N/N=C/c1cccs1 | 82 | i | 89 | 99 | 93 | 85
